Experimental data from PubChem BioAssay (EPA / NIEHS).
Inconclusive results are not listed. Activity calls are given as the source filed them. The calls were made as follows: active = hit-call score of the fitted dose curve at least 0.9, where 1 is the maximum; inconclusive = response in the unintended direction; inactive = score below 0.9.

biological target: Nuclear receptor subfamily 1 group I member 3 (Homo sapiens) (UniProt Q14994); assay: ATG_CAR_TRANS: Attagene TRANS-FACTORIAL HepG2 Assay for human Constitutive Androstane Receptor (CAR) (AID 2282969); conditions: HepG2 Attagene TRANS-FACTORIAL CAR reporter;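 also: activators raise reporter mRNA above DMSO so AC50 marks induction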
Method: ATG_TRANS is a cell-based, multiplexed-readout assay that uses HepG2, a human liver cell line, with measurements taken at 24 hours after chemical dosing in a 24-well plate.ATG_CAR_TRANS is one of 30 assay component(s) measured or calculated from the ATG_TRANS assay. It is designed to make measurements of mRNA induction, a form of inducible reporter, as detected with fluorescence intensity signals by Reverse transcription polymerase chain reaction (RT-PCR) and Capillary electrophoresis technology.Data from the assay component ATG_CAR_TRANS was analyzed into 1 assay endpoint. This assay endpoint, ATG_CAR_TRANS, was analyzed in the positive analysis fitting direction relative to DMSO as the negative control and baseline of activity. Using a type of inducible reporter, measures of mRNA for gain-of-signal activity can be used to understand the reporter gene at the transcription factor-level as they relate to the gene NR1I3. Furthermore, this assay endpoint can be referred to as a primary readout, because this assay has produced multiple assay endpoints where this one serves a reporter gene function. To generalize the intended target to other relatable targets, this assay endpoint is annotated to the nuclear receptor intended target family, where the subfamily is non-steroidal.
Human liver HepG2 cells are transiently transfected with multiple reporter transcription units (MRTUs) in 6-well plates using FuGene 6 reagent (Roche; 3 ml FuGene/1 mg DNA). The MRTU constructs are regulated by a cis-regulating element (promoter). […] A major difference between the CIS and TRANS system is that in CIS activities of endogenous TFs are measured, whereas the TRANS assay evaluates changes in activities of exogenous, chimeric NR-Gal4 proteins. […] At the end of 24 hour incubation, total RNA was isolated using TriZol reagent (Invitrogen). The isolated RNA is then reverse-transcribed using oligo(dT) primer and Mo-MLV reverse transcriptase (Invitrogen) with DNAse I (Ambion) treatment for 30 min. The one-tenth of the produced cDNA was amplified by PCR using Taq DNA polymerase (Invitrogen) and two reporter sequence-specific primers. The PCR products were fluorescently labeled by primer extension with 6-arboxyfluorescein (6-FAM) 5'-labeled reporter sequence-specific primer (2 min at 95 C, 20 s at 68 C and 10 min at 72 C) and these products were digested with 5U of HpaI (New England Biolabs) for 2h at 37 C. The fragments were purified using Qiaquick PCR columns (Qiagen), analyzed on an ABI 3130xL genetic analyzer (Applied Biosystems) with peak positions identified by using a set of X-rhodamine (ROX)-labeled MapMarker1000 molecular weight standards (BioVentures). The raw capillary electrophoresis data was processed using Attagraph software (Attagene).

Nuclear receptor subfamily 1 group I member 3 (Homo sapiens), sequence (Q14994 whole entry, looked up): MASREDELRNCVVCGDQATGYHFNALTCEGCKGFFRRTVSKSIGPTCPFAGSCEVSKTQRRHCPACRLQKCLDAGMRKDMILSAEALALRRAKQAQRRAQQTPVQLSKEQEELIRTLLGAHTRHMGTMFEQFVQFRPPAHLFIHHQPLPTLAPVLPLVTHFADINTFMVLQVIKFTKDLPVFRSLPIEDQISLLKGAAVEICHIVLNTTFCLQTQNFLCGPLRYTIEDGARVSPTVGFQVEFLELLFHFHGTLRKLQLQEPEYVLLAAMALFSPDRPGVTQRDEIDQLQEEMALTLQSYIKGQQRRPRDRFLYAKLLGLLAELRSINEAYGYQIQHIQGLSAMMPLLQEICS

Row | SMILES | outcome | AC50
1 | CNC(=O)N(C)c1nc2ccccc2s1 | inactive | 
2 | Cc1ccccc1OP(=O)(Oc1ccccc1C)Oc1ccccc1C | inactive | 
3 | C[CH2][Hg][S]c1ccccc1C(=O)O | inactive | 
4 | O=NN1CCCCCCC1 | inactive | 
5 | CNC(=O)O/N=C/C(C)(C)S(C)(=O)=O | inactive | 
6 | Nc1c(Oc2ccccc2)cc(O)c2c1C(=O)c1ccccc1C2=O | inactive | 
7 | Oc1c(Br)cc(Br)cc1Br | inactive | 
8 | CC[N+](CC)(CC)CC | inactive | 
9 | CCOP(=S)(OCC)SCS(=O)(=O)C(C)(C)C | inactive | 
10 | CCC(C)(C#N)N=NC(C)(C#N)CC (stereo not given) | inactive | 
11 | CC(C)=CC1C(C(=O)OCc2cccc(Oc3ccccc3)c2)C1(C)C (stereo not given) | inactive | 
12 | Cc1cc(Cl)ccc1OCCCC(=O)O | inactive | 
13 | Cc1cccc(OP(=O)(Oc2cccc(C)c2)Oc2cccc(C)c2)c1 | inactive | 
14 | CC(C)[C@H](C(=O)OC(C#N)c1cccc(Oc2ccccc2)c1)c1ccc(OC(F)F)cc1 (stereo not given in full) | inactive | 
15 | CCCCOP(=O)(CCCC)OCCCC | inactive | 
16 | CC(c1ccc(O)cc1)c1ccc(O)cc1 | inactive | 
17 | CN(N=O)c1ccc([N+](=O)[O-])cc1 | inactive | 
18 | Nc1nc(N)nc(Cl)n1 | inactive | 
19 | C=CCCl | inactive | 
20 | Nc1ccc(N)cc1 | inactive | 

Row | SMILES | outcome | AC50
21 | CC(C)(C)c1cc([N+](=O)[O-])cc(C(C)(C)C)c1O | inactive | 
22 | COCC(=O)N(c1c(C)cccc1C)[C@H](C)C(=O)OC | inactive | 
23 | CCOC(=O)CCN(SN(C)C(=O)Oc1cccc2c1OC(C)(C)C2)C(C)C | inactive | 
24 | Cc1cc(Cl)ccc1N | inactive | 
25 | Nc1cccnc1 | inactive | 
26 | CCOC(=O)C(SP(=S)(OC)OC)c1ccccc1 (stereo not given) | inactive | 
27 | Cc1ccc2nc3sc(=O)sc3nc2c1 | inactive | 
28 | CN(C1CCCCC1)C1CCCCC1 | inactive | 
29 | BrCc1ccc(Br)cc1 | inactive | 
30 | O=C(CCl)NCO | inactive | 
31 | C[C@@H]1O[C@@H](O[C@H]2C[C@@H](O)[C@]3(CO)[C@H]4[C@H](O)C[C@]5(C)[C@@H](C6=CC(=O)OC6)CC[C@]5(O)[C@@H]4CC[C@]3(O)C2)[C@H](O)[C@H](O)[C@H]1O | inactive | 
32 | CC(F)(F)CC(F)(F)F | inactive | 
33 | CCCCC(CC)COC(=O)Cl (stereo not given) | inactive | 
34 | CC(C)(C)c1ccc(CCOc2ncnc3ccccc23)cc1 | inactive | 
35 | c1csc(-c2ccc(-c3cccs3)s2)c1 |  | 6.62 µM (active)
36 | CCOC(=O)Cc1ccccc1 | inactive | 
37 | CC(C)(C)c1ccccc1O | inactive | 
38 | C1CN2CCN1CC2 | inactive | 
39 | CC1(C)COP(Oc2ccccc2)OC1 | inactive | 
40 | CC(C)(c1ccc(O)c(-c2ccccc2)c1)c1ccc(O)c(-c2ccccc2)c1 | inactive | 
